Data as given in the supplement of paper PMC6555819.

Assays:
Experiment in all cases: PBM binding z-score (relative to random genomic background probes); higher = stronger binding; sequences stand for … in GC…GCGATTGACAGCGTAGAATGAAGG
[1] = system: FXR:RXRa (NR concentration 270 nM, RXRa partner concentration 90 nM)
Method in brief: (§1)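 Binding z-scores were set against random background probes. The data came from custom Agilent 4×180K protein-binding microarrays carrying double-stranded probes with 34-nt variable regions, incubated 1 h with ligand-free nuclear receptor dimers. Partner-specific antibodies detected binding, and scanned fluorescence was regression-normalized.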

[2] = system: LXRa:RXRa (NR concentration 270 nM, RXRa partner concentration 90 nM)
Method in brief: as §1

[3] = system: LXRa homodimer (NR concentration 270 nM)
Method in brief: as §1

[4] = system: LXRb:RXRa (NR concentration 270 nM, RXRa partner concentration 90 nM)
Method in brief: as §1

[5] = system: LXRb homodimer (NR concentration 270 nM)
Method in brief: as §1

[6] = system: PPARa:RXRa (NR concentration 270 nM, RXRa partner concentration 90 nM)
Method in brief: as §1

[7] = system: PPARg:RXRa (NR concentration 180 nM, RXRa partner concentration 90 nM)
Method in brief: as §1

[8] = system: PPARg:RXRa 270nM:90nM, anti-RXR (NR concentration 270 nM, RXRa partner concentration 90 nM)
Method in brief: as §1

[9] = system: PPARg:RXRa 30nM:10nM, anti-RXR (NR concentration 30 nM, RXRa partner concentration 10 nM)
Method in brief: as §1

[10] = system: PPARg:RXRa 90nM:30nM, anti-RXR (NR concentration 90 nM, RXRa partner concentration 30 nM)
Method in brief: as §1

[11] = system: PPARg:RXRa DBDmut IVT, anti-RXR (DBD mutation: RXRa K156A/R161A, NR concentration 270 nM, RXRa partner concentration 90 nM)
Method in brief: as §1

[12] = system: PPARg:RXRa IVT, anti-PPARg (NR concentration 270 nM, RXRa partner concentration 90 nM)
Method in brief: as §1

[13] = system: PPARg DBDmut:RXRa IVT, anti-PPARg (DBD mutation: PPARg1 K132A/R137A, NR concentration 270 nM, RXRa partner concentration 90 nM)
Method in brief: as §1

[14] = system: PPARg DBDmut IVT, anti-PPARg (DBD mutation: PPARg1 K132A/R137A, NR concentration 270 nM)
Method in brief: as §1

[15] = system: PPARg homodimer (NR concentration 180 nM)
Method in brief: as §1

[16] = system: PXR:RXRa (NR concentration 270 nM, RXRa partner concentration 90 nM)
Method in brief: as §1

[17] = system: PXR homodimer (NR concentration 270 nM)
Method in brief: as §1

[18] = system: RARa:RXR (NR concentration 270 nM, RXRa partner concentration 90 nM)
Method in brief: as §1

[19] = system: RARa homodimer (NR concentration 270 nM)
Method in brief: as §1

[20] = system: RARb:RXRa (NR concentration 270 nM, RXRa partner concentration 90 nM)
Method in brief: as §1

Row | Sequence | PBM binding z-score [1] | PBM binding z-score [2] | PBM binding z-score [3] | PBM binding z-score [4] | PBM binding z-score [5] | PBM binding z-score [6] | PBM binding z-score [7] | PBM binding z-score [8] | PBM binding z-score [9] | PBM binding z-score [10] | PBM binding z-score [11] | PBM binding z-score [12] | PBM binding z-score [13] | PBM binding z-score [14] | PBM binding z-score [15] | PBM binding z-score [16] | PBM binding z-score [17] | PBM binding z-score [18] | PBM binding z-score [19] | PBM binding z-score [20]
1 | ATATGTACGTTACATCCGGGTCATTCAGGCTATG | 1.77 | 1.94 | 1.06 | 2.44 | 0.756 | 2.53 | 1.39 | 1.41 | 0.502 | 1.35 | 1.16 | 1.97 | 2.06 | 2.28 | 1.34 | 3.1 | 3.05 | 3.04 | 0.866 | 1.56
2 | GCGACTGGGCCATCAGCAGGTTACCATAACTTAA | -0.78 | -0.767 | -0.789 | -0.559 | -1.23 | 0.242 | 0.386 | -0.176 | -0.886 | -0.265 | 2.78 | 2.04 | -0.993 | -1.45 | -0.551 | -0.569 | -0.71 | -0.295 | -0.835 | 0.195
3 | CCAGACAGGTGAGAAGGTCACTCAGCCTCGATTA | 2.4 | 2.53 | 0.729 | 2.7 | -0.075 | 3.65 | 2.01 | 3.07 | 0.629 | 1.98 | 1.76 | 2.14 | -0.281 | -1.25 | 3.61 | 3.25 | 1.11 | 4.09 | 2.83 | 3.58
4 | ATATGGAGGTTATCGGGTCATTCAGTTTGCGCAT | 4.63 | 4.39 | 2.28 | 3.8 | 1.41 | 4.84 | 5.29 | 5 | 2.08 | 3.73 | 4.66 | 4.91 | 1.95 | 1.8 | 2.89 | 4.61 | 8.4 | 4.75 | 1.62 | 3.26
5 | AGAATGAGGTTATACGTATATCAGGGAAGAAAGT | 2.23 | 2.1 | 0.245 | 2.04 | 0.468 | 3.47 | 2.58 | 2.29 | 1.04 | 1.85 | 2.88 | 2.25 | 1.21 | 1.56 | 1.21 | 1.45 | 0.473 | 1.92 | 0.666 | 1.44
6 | CAAACTAGGTCACCGGAAGGCCAAAGTCCGCATG | 4.53 | 3.53 | 0.418 | 2.46 | 0.121 | 5.08 | 8.65 | 7.5 | 4.66 | 7.3 | 8.65 | 8.96 | 1.86 | 0.375 | 2.09 | 2.85 | -0.0574 | 3.4 | 0.162 | 4.54
7 | TCTAGCAGGCCAGAGAGTCACTCAAGAGGTACGG | -0.122 | 0.066 | -0.75 | -0.374 | -1.55 | 0.177 | 0.656 | 1.18 | 1.72 | 1.4 | 0.614 | -0.685 | -1.43 | -1.33 | -0.979 | -0.468 | -0.71 | -0.29 | -0.925 | -0.0563
